Source: PubChem BioAssay (NCI)
The panel holds about 79,000 compounds, 15% with a hit somewhere; the sample as a whole holds those more often. Values without a mark were called inactive. Calls of active or inactive are those of the source. No stated cut-off is given here; in the data, active means growth inhibition above about 70%; inactive means the rest.

Experiments:
[1] = NCI Yeast Anticancer Drug Screen. Data for the wt1 strain (AID 149);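 further: 0% = growth of vehicle-treated wt1 cultures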; conditions: S. cerevisiae wt1 strain (SPY 50644) growth inhibition, active compounds read high
Outline: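 Yeast wt1 strain exposed to compounds; growth inhibition measured relative to vehicle-treated controls.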

[2] = NCI Yeast Anticancer Drug Screen. Data for the rad50EPP+ strain (AID 151);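 further: 0% = growth of vehicle-treated control cultures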; conditions: S. cerevisiae rad50 mutant strain, active compounds read high
Outline: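 Strain rad50EPP+; compound exposure; % growth inhibition vs vehicle.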

[3] = NCI Yeast Anticancer Drug Screen. Data for the mgt1 strain (AID 153); conditions: S. cerevisiae mgt1 mutant growth inhibition, active compounds read high
Outline: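 Read-out: yeast growth inhibition vs vehicle control. Strain mgt1, drawn from a panel altered in DNA damage repair or cell cycle control.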

[4] = NCI Yeast Anticancer Drug Screen. Data for the rad50 strain (AID 155);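 further: 0% = growth of vehicle-only cultures of the same strain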; conditions: S. cerevisiae rad50 strain growth inhibition, active compounds read high
Outline: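 Yeast carrying a defined DNA repair defect were exposed to test compounds, and growth was compared with vehicle-treated controls to give percent inhibition.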

[5] = NCI Yeast Anticancer Drug Screen. Data for the rad14 strain (AID 159);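 further: 0% = growth of vehicle-treated control cultures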; conditions: S. cerevisiae rad14 strain growth inhibition, active compounds read high
Outline: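 Yeast cells carrying a defined DNA-repair defect were exposed to compounds, and growth inhibition was calculated relative to vehicle-treated control cultures.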

[6] = NCI Yeast Anticancer Drug Screen. Data for the sgs1 mgt1 strain (AID 161);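 further: 0% = growth of cultures given vehicle only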; conditions: S. cerevisiae sgs1 mgt1 strain, active compounds read high
Outline: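 Genetically altered yeast, compound exposure, growth inhibition relative to vehicle.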

[7] = NCI Yeast Anticancer Drug Screen. Data for the CLN2oe strain (AID 163);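 further: 0% = growth of vehicle-only control cultures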; conditions: S. cerevisiae CLN2oe strain, active compounds read high
Outline: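 Strain altered in cell-cycle control, incubated with compound; growth compared to solvent-treated controls.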

[8] = NCI Yeast Anticancer Drug Screen. Data for the cln2 rad14 strain (AID 165);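 further: 0% = growth equal to vehicle treated cultures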; conditions: S. cerevisiae cln2 rad14 strain, active compounds read high
Outline: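 The screen exposed genetically defined yeast (cln2 rad14) to test compounds and scored growth inhibition relative to vehicle-treated controls.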

[9] = NCI Yeast Anticancer Drug Screen. Data for the bub3 strain (AID 167); conditions: S. cerevisiae bub3 mutant strain, active compounds read high
Outline: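 Compounds were applied to a genetically altered yeast strain carrying a cell-cycle control defect. Growth inhibition was scored against vehicle-treated controls.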

[10] = NCI Yeast Anticancer Drug Screen. Data for the wt2 strain (AID 169);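 further: 0% = growth of vehicle-treated yeast cultures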; conditions: S. cerevisiae wt2 strain growth inhibition, active compounds read high
Outline: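 Steps: yeast strain treated with compound; growth recorded; inhibition calculated relative to cultures given vehicle alone.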

[11] = NCI Yeast Anticancer Drug Screen. Data for the mlh1 strain (AID 171);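 further: 0% = growth of vehicle-treated control cultures of the same strain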; conditions: S. cerevisiae mlh1 strain growth inhibition, active compounds read high
Outline: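 Yeast screen: mutant strain plus compound, growth scored against vehicle control wells.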

[12] = NCI Yeast Anticancer Drug Screen. Data for the sgs1 strain (AID 173);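 further: 0% = growth of vehicle-only control cultures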; conditions: S. cerevisiae sgs1 mutant, active compounds read high
Outline: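 Inhibition of yeast growth served as the measure. The mutant strain was treated with each compound, and growth was normalised to cultures receiving vehicle alone.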

[13] = NCI Yeast Anticancer Drug Screen. Data for the mec2-1 strain (AID 157); conditions: S. cerevisiae mec2-1 strain, active compounds read high
Outline: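 Cells of the genetically defined mec2-1 yeast strain are incubated with test compound. Inhibition of growth is calculated against vehicle-treated controls.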

[14] = NCI Yeast Anticancer Drug Screen. Data for the mlh1 rad18 strain (AID 175); conditions: S. cerevisiae mlh1 rad18 strain growth inhibition, active compounds read high
Outline: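 Compound-treated yeast growth, normalised to vehicle controls. Strain bears defined DNA repair mutations.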

[15] = NCI Yeast Anticancer Drug Screen. Data for the rad18 strain (AID 177); conditions: S. cerevisiae rad18 mutant growth inhibition, active compounds read high
Outline: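 Inhibition values reflect reduced yeast growth compared with vehicle-treated controls, using a strain engineered with a DNA damage repair defect.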

[16] = at 5.0 µM (retest, dose inferred, filed as 0.5)
[17] = at 50.0 µM (retest, dose inferred, filed as 5.0)

SMILES: O=C(/C=C/c1cccc(Br)c1)c1ccc(Cl)cc1
- growth inhibition ([1]; at 1.2 µM): -46%
- growth inhibition ([1]; at 3.7 µM): -44%
- growth inhibition ([1]; at 11.0 µM): -12%
- growth inhibition ([1]; at 33.0 µM): 9%
- growth inhibition ([1]; at 100.0 µM): 63%
- growth inhibition ([2]; at 1.2 µM): -62%
- growth inhibition ([2]; at 3.7 µM): -22%
- growth inhibition ([2]; at 11.0 µM): -25%
- growth inhibition ([2]; at 33.0 µM): -13%
- growth inhibition ([2]; at 100.0 µM): 2%
- growth inhibition ([3]; at 1.2 µM): -40%
- growth inhibition ([3]; at 3.7 µM): -36%
- growth inhibition ([3]; at 11.0 µM): -13%
- growth inhibition ([3]; at 33.0 µM): 32%
- growth inhibition ([3]; at 100.0 µM): 70% (active)
- growth inhibition ([4]; at 1.2 µM): -9%
- growth inhibition ([4]; at 3.7 µM): 0%
- growth inhibition [4, 16]: 35%
- growth inhibition ([4]; at 11.0 µM): 27%
- growth inhibition ([4]; at 33.0 µM): 66%
- growth inhibition [4, 17]: 47%
- growth inhibition ([4]; at 50.0 µM): 81.9% (active)
- growth inhibition ([4]; at 100.0 µM): 82% (active)
- growth inhibition ([5]; at 1.2 µM): -67%
- growth inhibition ([5]; at 3.7 µM): -46%
- growth inhibition ([5]; at 11.0 µM): -49%
- growth inhibition ([5]; at 33.0 µM): -15%
- growth inhibition ([5]; at 100.0 µM): 46%
- growth inhibition [6, 16]: 4%
- growth inhibition [6, 17]: 60%
- growth inhibition ([7]; at 1.2 µM): -17%
- growth inhibition ([7]; at 3.7 µM): -19%
- growth inhibition ([7]; at 11.0 µM): -13%
- growth inhibition ([7]; at 33.0 µM): -12%
- growth inhibition ([7]; at 100.0 µM): 36%
- growth inhibition [8, 16]: 46%
- growth inhibition [8, 17]: 48%
- growth inhibition ([9]; at 1.2 µM): -16%
- growth inhibition ([9]; at 3.7 µM): -7%
- growth inhibition [9, 16]: 52%
- growth inhibition ([9]; at 11.0 µM): 38%
- growth inhibition ([9]; at 33.0 µM): 57%
- growth inhibition [9, 17]: 84% (active)
- growth inhibition ([9]; at 100.0 µM): 82% (active)
- growth inhibition ([10]; at 1.2 µM): -31%
- growth inhibition ([10]; at 3.7 µM): -28%
- growth inhibition ([10]; at 11.0 µM): -19%
- growth inhibition ([10]; at 33.0 µM): 20%
- growth inhibition ([10]; at 100.0 µM): 72% (active)
- growth inhibition ([11]; at 1.2 µM): -30%
- growth inhibition ([11]; at 3.7 µM): -19%
- growth inhibition ([11]; at 11.0 µM): -7%
- growth inhibition ([11]; at 33.0 µM): 19%
- growth inhibition ([11]; at 100.0 µM): 76% (active)
- growth inhibition ([12]; at 1.2 µM): -67%
- growth inhibition ([12]; at 3.7 µM): -42%
- growth inhibition ([12]; at 11.0 µM): -7%
- growth inhibition ([12]; at 33.0 µM): 31%
- growth inhibition ([12]; at 100.0 µM): 73% (active)

SMILES: COC(=O)c1n[nH]c(C)c1N=NN(C)CCC#N
- growth inhibition ([1]; at 1.2 µM): -6%
- growth inhibition ([1]; at 3.7 µM): -5%
- growth inhibition ([1]; at 11.0 µM): 97% (active)
- growth inhibition ([1]; at 33.0 µM): 99% (active)
- growth inhibition ([1]; at 100.0 µM): 99% (active)
- growth inhibition ([2]; at 1.2 µM): 26%
- growth inhibition ([2]; at 3.7 µM): 77% (active)
- growth inhibition ([2]; at 11.0 µM): 95% (active)
- growth inhibition ([2]; at 33.0 µM): 97% (active)
- growth inhibition ([2]; at 100.0 µM): 99% (active)
- growth inhibition ([4]; at 1.2 µM): 18%
- growth inhibition ([4]; at 3.7 µM): 81% (active)
- growth inhibition [4, 16]: 69%
- growth inhibition ([4]; at 11.0 µM): 96% (active)
- growth inhibition ([4]; at 33.0 µM): 98% (active)
- growth inhibition [4, 17]: 96% (active)
- growth inhibition ([4]; at 50.0 µM): 98.5% (active)
- growth inhibition ([4]; at 100.0 µM): 99% (active)
- growth inhibition ([13]; at 1.2 µM): 2%
- growth inhibition ([13]; at 3.7 µM): 3%
- growth inhibition [13, 16]: -31%
- growth inhibition ([13]; at 11.0 µM): 99% (active)
- growth inhibition ([13]; at 33.0 µM): 99% (active)
- growth inhibition [13, 17]: 98% (active)
- growth inhibition ([13]; at 50.0 µM): 99.2% (active)
- growth inhibition ([13]; at 100.0 µM): 99% (active)
- growth inhibition ([5]; at 1.2 µM): 1%
- growth inhibition ([5]; at 3.7 µM): 11%
- growth inhibition ([5]; at 11.0 µM): 72% (active)
- growth inhibition ([5]; at 33.0 µM): 99% (active)
- growth inhibition ([5]; at 100.0 µM): 99% (active)
- growth inhibition [6, 16]: -11%
- growth inhibition [6, 17]: 96% (active)
- growth inhibition ([6]; at 50.0 µM): 98.8% (active)
- growth inhibition ([7]; at 1.2 µM): -2%
- growth inhibition ([7]; at 3.7 µM): -3%
- growth inhibition ([7]; at 11.0 µM): 95% (active)
- growth inhibition ([7]; at 33.0 µM): 99% (active)
- growth inhibition ([7]; at 100.0 µM): 99% (active)
- growth inhibition [8, 16]: -41%
- growth inhibition [8, 17]: 98% (active)
- growth inhibition ([8]; at 50.0 µM): 97.8% (active)
- growth inhibition ([9]; at 1.2 µM): -21%
- growth inhibition ([9]; at 3.7 µM): -16%
- growth inhibition [9, 16]: -71%
- growth inhibition ([9]; at 11.0 µM): 80% (active)
- growth inhibition ([9]; at 33.0 µM): 99% (active)
- growth inhibition [9, 17]: 97% (active)
- growth inhibition ([9]; at 50.0 µM): 99% (active)
- growth inhibition ([9]; at 100.0 µM): 98% (active)
- growth inhibition ([10]; at 1.2 µM): 0%
- growth inhibition ([10]; at 3.7 µM): 11%
- growth inhibition ([10]; at 11.0 µM): 99% (active)
- growth inhibition ([10]; at 33.0 µM): 99% (active)
- growth inhibition ([10]; at 100.0 µM): 99% (active)
- growth inhibition ([11]; at 1.2 µM): 7%
- growth inhibition ([11]; at 3.7 µM): 0%
- growth inhibition ([11]; at 11.0 µM): 98% (active)
- growth inhibition ([11]; at 33.0 µM): 99% (active)
- growth inhibition ([11]; at 100.0 µM): 99% (active)
- growth inhibition ([12]; at 1.2 µM): 15%
- growth inhibition ([12]; at 3.7 µM): 70% (active)
- growth inhibition ([12]; at 11.0 µM): 99% (active)
- growth inhibition ([12]; at 33.0 µM): 99% (active)
- growth inhibition ([12]; at 100.0 µM): 99% (active)
- growth inhibition [14, 16]: -49%
- growth inhibition [14, 17]: 97% (active)
- growth inhibition ([14]; at 50.0 µM): 98.8% (active)
- growth inhibition ([15]; at 1.2 µM): 16%
- growth inhibition ([15]; at 3.7 µM): 68%
- growth inhibition ([15]; at 11.0 µM): 95% (active)
- growth inhibition ([15]; at 33.0 µM): 98% (active)
- growth inhibition ([15]; at 100.0 µM): 99% (active)
